Source: PubChem BioAssay
Sm TGR block: qHTS Assay for the Inhibitors of Schistosoma Mansoni Peroxiredoxins; Schistosoma mansoni thioredoxin glutathione reductase (TGR), Q962Y6; purified TGR, DTNB reduction, TNB absorbance 405 nm; Potency, µM (titrated, usually from 114 µM), without a hit: at the top dose activity change, negative = inhibition, usual class: inhibitors; 3% of 360,000 active; AID 485364, 2010; note: % is set by controls: 0 for no effect and ±100 for the full control effect; nearly all actives have a fitted effect of over 60% in size
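First, TGR (20 nM dispensed) and NADPH were mixed with compound. Second, a 15 min room-temperature incubation followed. Third, further NADPH and then DTNB were added to start the reaction. Finally, TNB absorbance was monitored kinetically.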
Pf growth 96h: Primary qHTS for delayed death inhibitors of the malarial parasite plastid, 96 hour incubation | P. falciparum luciferase reporter growth, 96 h | Potency, µM (series often up to 28.7 µM), for inactives: at the highest dose activity change, negative = inhibition, usual class: inhibitors | 6.9% of 320,000 active; note: % is set by controls: 0 for no effect and ±100 for the full control effect
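Two parasite generations (96 h, 37 C, 5% CO2) of compound exposure in infected erythrocytes (0.05% parasitemia, 2% hematocrit). Luciferase-reporter P. falciparum; decreased luminescence indicates inhibited growth, aimed at apicoplast-acting delayed death.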
AmpC no deterg: qHTS Inhibitors of AmpC Beta-Lactamase (assay without detergent). P00811. AmpC nitrocefin hydrolysis, absorbance 480 nm, 0.0001% Triton. Potency, µM (doses to about 57.1 µM), inactives show at the highest dose activity change, negative = inhibition, most hits filed as inhibitors. 0.52% of 330,000 active. AID 485341, 2010;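 note: plate controls were no compound for no effect and no enzyme for full effect; nearly all actives have a fitted effect of over 20% in size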
Target sequence (P00811 whole entry, looked up): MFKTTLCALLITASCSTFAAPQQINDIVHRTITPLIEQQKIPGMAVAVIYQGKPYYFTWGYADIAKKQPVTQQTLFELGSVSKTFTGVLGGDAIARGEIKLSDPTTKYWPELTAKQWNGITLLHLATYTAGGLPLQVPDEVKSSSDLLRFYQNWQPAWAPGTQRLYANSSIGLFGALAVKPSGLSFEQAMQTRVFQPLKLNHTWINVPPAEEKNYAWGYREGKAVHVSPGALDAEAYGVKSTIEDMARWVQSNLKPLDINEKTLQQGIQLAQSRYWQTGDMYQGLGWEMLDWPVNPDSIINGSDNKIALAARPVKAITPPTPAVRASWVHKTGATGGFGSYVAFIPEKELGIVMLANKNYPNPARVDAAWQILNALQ
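20 mM phosphate pH 7.0 + 0.01% (detergent screen) or 0.0001% Triton X-100; 5.3 nM AmpC reagent; cpd preinc 15 min RT; nitrocefin (800 uM stock) to start; A480 q20 s × 4 min; Activity was normalised to no-enzyme and no-compound control wells.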
Pf growth 48h: Primary qHTS for delayed death inhibitors of the malarial parasite plastid, 48 hour incubation. P. falciparum luciferase growth in erythrocytes, 48 h. Potency, µM (doses to about 28.7 µM), without a hit: at the top dose activity change, negative = inhibition, usual class: inhibitors. 5.9% of 310,000 active. AID 504832, 2011; note: % is set by controls: 0 for no effect and ±100 for the full control effect
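Luciferase-expressing P. falciparum in infected erythrocytes (2% hematocrit, 0.1% parasitemia final) in RPMI 1640/0.5% Albumax were exposed to compound for 48 hours at 37 C, 5% CO2; growth read as luminescence.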
AmpC detergent: qHTS Inhibitors of AmpC Beta-Lactamase (assay with detergent). 0.041% of 370,000 active. AmpC hydrolysis of nitrocefin, absorbance 480 nm, 0.01% Triton. AID 485294, 2010. P00811. Potency, µM (top dose mostly 114 µM), without a hit: at the highest dose activity change, negative = inhibition, actives largely listed as inhibitors;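 note: 0% = no-compound wells and -100% = no-enzyme wells; nearly all actives have a fitted effect of over 25% in size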
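AmpC (5.3 nM in the dispensed reagent) in 20 mM phosphate pH 7.0 with 0.01% (detergent screen) or 0.0001% Triton X-100 was preincubated with compounds for 15 min at room temperature. Nitrocefin was then added from an 800 uM solution, and hydrolysis was followed at 480 nm.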
SARS PLpro yeast: qHTS of Yeast-based Assay for SARS-CoV PLP. S. cerevisiae expressing SARS-CoV PLpro, growth rescue. 0.19% of 330,000 active. Potency, µM (doses to about 32.9 µM), for the others: at the highest dose activity, positive = growth rescue, hits mostly activators; calls by dose curve; note: 0% is about no effect; nearly all actives have a fitted effect of over 55% in size
Active calls of the source: *; ? = inconclusive; nt = no result given. A selection: hits, their analogues and other compounds. The true share with any hit is near 12%. Unless noted, calls come from the whole dose curve; as a rule, active = well fitted curve in the direction sought with a large enough effect; inconclusive = small, poorly fitted or top-dose-only effect, or another doubt; inactive = no such curve, though single readings can be large; an effect the other way counts as inactive or inconclusive. Potency is the fitted concentration of half-maximal effect.

SMILES	Sm TGR block	Pf growth 96h	AmpC no deterg	Pf growth 48h	AmpC detergent	SARS PLpro yeast
Cc1nc(SCC(=O)c2ccc(F)cc2)c([N+](=O)[O-])[nH]1	3%	1.9µM*	-19%	5%	-13%	3%
O=C(CSc1ncc2c(n1)-c1ccccc1N(Cc1ccc(F)cc1)S2(=O)=O)c1ccc(Cl)cc1	2%	nt	nt	nt	6%	nt
Cc1cccc(N(CC(=O)NCCSc2ccc(Cl)cc2)S(C)(=O)=O)c1C	10%	nt	nt	nt	-4%	nt
C[C@H](NC(=O)[C@@H]1Cc2ccccc2CN1)C(=O)Nc1ccc2c(c1)OCO2	-1%	-8%	-6%	-10%	-3%	1%
Cc1ccc(-n2c(=O)c3c4c(sc3n(CC(=O)Nc3ccccc3C)c2=O)CCCCC4)cc1C	-2%	nt	nt	nt	5%	nt
CCOC(=O)c1c(C=O)c(C)n(Cc2ccccc2Cl)c1C	6%	nt	5%	3.3µM*	0%	-16%
COc1ccc(OC)c(C2c3[nH]c4ccccc4c3C[C@H]3C(=O)N(CCCOC(C)C)CC(=O)N23)c1 (some centres undefined)	-2%	12µM*	164%	7.4µM*	2%	2%
COc1ccc(N2CCN(C(=O)CN3CCN(C(c4ccccc4)c4ccccc4)CC3)CC2)cc1	-2%	0%	166%	?	?	3%
CCn1cc(C(=O)NCCCO)c(=O)c2cc(F)c(N3CCN(C)CC3)cc21	-7%	?	-9%	5%	1%	0%
Cc1cccc(N2C(=O)CC(N3CCC(c4nc5ccccc5[nH]4)CC3)C2=O)c1 (centres undefined)	35µM*	20%	12%	nt	4%	-35%
C=CCN(c1ccccc1OC)S(=O)(=O)c1cccc(C(=O)NCc2cccs2)c1	-12%	12µM*	-15%	12µM*	-9%	1%
Nc1ncnc2c1ncn2[C@@H]1O[C@H](COS(=O)(=O)O)[C@@H](O)[C@H]1O	-1%	?	-5%	13µM*	7%	4%
CC(C)CCC1(CCNC(C)c2cccs2)CCOC(C)(C)C1 (centres undefined)	0%	13µM*	-1%	?	-11%	1%
COc1ccc(/C=N/Nc2nonc2N)cc1	6%	64%	-18%	35%	?	-17%
Cc1nonc1OCC(C)(COc1nonc1C)NC(=O)c1ccc(Cl)cc1	24%	4.7µM*	-25%	8.3µM*	2%	23%
Cc1ccccc1C1NC(c2ccccc2C)C(C)C(=O)C1C (centres undefined)	11%	?	-17%	?	-6%	-7%
Cc1ccc(Nc2nc(-c3sc(NC(=O)c4ccc([N+](=O)[O-])cc4)nc3C)cs2)cc1	-19%	2.6µM*	?	9.3µM*	-9%	-7%
